SMILES strings stand for the structures. The whole screen tested about 200,000 compounds, of which about 720 (0.36%) were called active. Roughly 8% stayed inconclusive and do not appear here. Calls come from the whole dose curve; as a rule, active = well fitted activation curve with a large enough effect; inconclusive = small, poorly fitted or top-dose-only effect, or effect the other way, or another doubt; inactive = flat fitted curve, though single readings scatter. This is one part of the list.
Potency is the fitted concentration of half-maximal effect.

The target in this experiment is Lysosomal alpha-glucosidase (Homo sapiens) (UniProt P10253). Description: qHTS Assay for Activators of Human alpha-Glucosidase as a Potential Chaperone Treatment of Pompe Disease. Note: nearly all actives have a fitted effect of over 80% in size. The note with it: purified enzyme, 4-MU-alpha-glucoside fluorescence, 20 min; series mostly up to 76.9 µM. The essentials: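 Fluorogenic assay, 4 nM enzyme, 400 uM 4-methylumbelliferyl-[…], pH 5.0 citrate/phosphate buffer with 0.005% Tween-20, compounds up to 77 uM, 20 min at room temperature. NaOH/glycine stop, Ex 365/Em 440 nm; AC50 from Hill fits.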
On to `Cc1ccc(C2OC34CCCCCC3C(C#N)(C(=N)O4)C2(C#N)C#N)cc1` (stereo not drawn), for which the Potency was 31.6 µM (active).

For `Cn1c(C(=O)N2CCc3ccccc3C2)cc2c(=O)n3ccccc3nc21`, the Potency is 31.6 µM (active).

Consider `CCCCc1cc(=O)oc2c(CN(C)C)c(O)ccc12`, for which the Potency is 35.5 µM (active).

Regarding `CCc1ccc(S(=O)(=O)c2nnn3c2nc(NCCNC(C)=O)c2ccccc23)cc1`, the Potency was 31.6 µM (active).

Turning to `CCOC(=O)c1c(N)n(CCOC(=O)c2cccs2)c2nc3ccccc3nc12`, the Potency is 31.6 µM (active).

For `CCN1C=C(C(=O)OC)C(c2cccc(C)c2)C(C(=O)OC)=C1`, the Potency was 35.5 µM (active).

Turning to `O=C(c1cc2c(s1)-c1ccccc1OC2)N1CCCC1`, the Potency was 28.2 µM (active).

`Cc1ccc(-c2cc(-c3ccccc3)c(C#N)c(N)n2)o1`: the Potency is 35.5 µM (active).

`COP(=O)(OC)c1nc(-c2cccc3ccccc23)oc1NCc1ccccc1`: the Potency is 35.5 µM (active).

For `CCCCCn1c(=O)c(-c2nc3ccccc3[nH]2)c(O)c2ccccc21`, the Potency is 39.8 µM (active).

Consider `Nc1c(C(=O)NCC2CCCO2)c2nc3ccccc3nc2n1-c1ccccc1` (stereo not drawn), for which the Potency is 35.5 µM (active).

Regarding `CCc1nnc(NC(=O)CSc2nc(C)c3c(c2C#N)CCCC3)s1`, the Potency is 35.5 µM (active).

For the molecule `Cc1ccc2nc3c(cc(C#N)c(=O)n3CC3CCCO3)c(=O)n2c1` (stereo not drawn), the Potency was 3.98 µM (active).

`COc1ccc(-c2cc(C(F)(F)F)n3nc(C(=O)NCCN4CCOCC4)cc3n2)cc1`: the Potency is 44.7 µM (active).

For the molecule `CC(C)n1c(=NC(=O)c2ccco2)c(C#N)cc2c(=O)n3ccccc3cc21`, the Potency was 31.6 µM (active).

In the case of `O=c1c2ccccc2[nH]c2ccc(F)cc12`, the Potency was 31.6 µM (active).

Turning to `COc1ccccc1[C@@H]1C(c2cccc(Cl)c2)=NN(c2ccc(Br)cc2)[C@H]1C(=O)N1CCOC1=O`, the Potency is 31.6 µM (active).

`CCC(C)NC(=O)CCC(=O)Nc1ccc2nc(N3CCOCC3)cc(C)c2c1` (stereo not drawn): the Potency is 35.5 µM (active).

For the molecule `CCOC(=O)c1cnc2cc(C)ccn2c1=O`, the Potency was 35.5 µM (active).

As to `CCC(=O)Oc1ccc2c(c1)OC1(OC(C)=O)OC(C)CC1=C2C` (stereo not drawn), the Potency is 5.62 µM (active).

In the case of `Cc1ccc(-c2cc(C(=O)O)c3sc(N4CCCCC4)nc3n2)cc1`, the Potency is 28.2 µM (active).

Consider `CCOC(=O)CC1C(=O)NCCN1C(=O)c1cc2c(=O)n3ccccc3nc2s1` (stereo not drawn), for which the Potency was 35.5 µM (active).

With `CCCC(=O)Oc1ccc2c(C)cc(=O)oc2c1`, the Potency is 35.5 µM (active).

For the molecule `COC(=O)c1cc2c(s1)-c1ccccc1OC2`, the Potency was 35.5 µM (active).

Turning to `CCOC(=O)c1sc2c(c1C)C(c1cccs1)C1=C(CCCC1=O)N2` (stereo not drawn), the Potency was 25.1 µM (active).

On to `CC(=O)Oc1cc2oc(=O)cc(C)c2cc1OC(C)=O`, for which the Potency is 31.6 µM (active).

For the molecule `COCCn1c(N)c(C(=O)OCc2ccccc2)c2nc3ccccc3nc21`, the Potency is 31.6 µM (active).

`Cc1cc(C)[n+](-c2ccc(C(C)C)cc2)c2[nH]c(=O)[nH]c(=O)c12`: the Potency was 35.5 µM (active).

For `CCCCc1cc(=O)oc2cc(O)ccc12`, the Potency was 35.5 µM (active).

As to `CCC(=O)Oc1ccc2c(C)c(Cl)c(=O)oc2c1`, the Potency was 35.5 µM (active).

For the molecule `CC1CN(S(=O)(=O)c2cccc(-c3cn4cccnc4n3)c2)CC(C)O1` (stereo not drawn), the Potency was 35.5 µM (active).

Consider `COC(=O)C1=CNC=C(C(=O)OC)C1c1cccc(OC)c1`, for which the Potency was 31.6 µM (active).

For the molecule `CC1=C(C#N)C(c2cccnc2)C2=C(CC(C)(C)CC2=O)N1` (stereo not drawn), the Potency was 28.2 µM (active).

Take `Cc1c(O)ccc2c(CN3CCN(CCO)CC3)cc(=O)oc12`: the Potency was 35.5 µM (active).

With `CCc1cc(=O)oc2c(C)c(O)c(CN(C)C)cc12`, the Potency is 35.5 µM (active).

Regarding `CCOC(=O)CCc1c(C)c(C#N)c2[nH]c3ccccc3n2c1=O`, the Potency was 31.6 µM (active).

In the case of `CCOC(=O)c1cc2ccc(OC)cc2oc1=O`, the Potency is 31.6 µM (active).

Consider `CN(C)S(=O)(=O)c1cccc(-c2cn3cccnc3n2)c1`, for which the Potency was 39.8 µM (active).

Turning to `CCN(CC)Cc1c(O)c(Cl)cc2c3c(c(=O)oc12)CCCC3`, the Potency is 35.5 µM (active).

Consider `Cc1c(O)c(CN2CCCCC2)cc2c3c(c(=O)oc12)CCC3`, for which the Potency was 35.5 µM (active).

`Cc1cc(=O)oc2cc(OC(=O)c3nn(C(C)C)c(=O)c4ccccc34)ccc12`: the Potency was 35.5 µM (active).

As for `CN1CCc2c(sc3c2C(=O)NC(c2ccco2)N3)C1` (stereo not drawn), the Potency is 31.6 µM (active).

As to `CC(C)N(C(=O)COC(=O)c1cc(Cl)cc(Cl)c1N)C(C)C`, the Potency is 35.5 µM (active).

In the case of `Cc1ccc(C2N(C)c3ccccc3-c3nc4ccccc4n32)o1` (stereo not drawn), the Potency was 39.8 µM (active).

For the molecule `COc1cccc(-c2cc3nc(-c4ccccc4)cc(N4CCC5(CC4)OCCO5)n3n2)c1`, the Potency is 39.8 µM (active).

For the molecule `CCNc1nc(C)c2cc(Br)c(=O)n(CC)c2n1`, the Potency was 35.5 µM (active).

Turning to `CC(=O)Nc1c(OC(C)=O)ccc2c(C)cc(=O)oc12`, the Potency is 35.5 µM (active).

Consider `CC(=O)Nc1nc2n(n1)C(c1ccc(Cl)cc1)C=C(C)N2` (stereo not drawn), for which the Potency was 35.5 µM (active).

In the case of `Cc1cc2c(C)cc(=O)oc2c2c1NCCC2`, the Potency is 35.5 µM (active).

As for `C=CCn1c(N)c(C(=O)OC(C)CC)c2nc3ccccc3nc21` (stereo not drawn), the Potency was 31.6 µM (active).

Take `COCCCNC(=O)CCC(=O)Nc1ccc2nc(N3CCOCC3)cc(C)c2c1`: the Potency is 28.2 µM (active).

On to `CCOC(=O)c1cc2ccc(OC(=O)c3ccco3)cc2oc1=O`, for which the Potency is 35.5 µM (active).

Turning to `CCN1c2ccccc2-c2nc3ccccc3n2C1c1ccco1` (stereo not drawn), the Potency is 35.5 µM (active).

`CC(=O)Oc1ccc2c(C)c(CC(C)O)c(=O)oc2c1` (stereo not drawn): the Potency was 39.8 µM (active).

On to `CCCCC(NS(=O)(=O)c1ccc(C)cc1)C(=O)Oc1ccc2c3c(c(=O)oc2c1)CCC3` (stereo not drawn), for which the Potency was 31.6 µM (active).

Take `CC1C2=C(CC(C)(C)CC2=O)NC2=C1C(=O)CC(C)(C)C2`: the Potency was 35.5 µM (active).

Consider `COc1ccc(-n2c(N)c(C(=O)NCC3CCCO3)c3nc4ccccc4nc32)c(OC)c1` (stereo not drawn), for which the Potency is 31.6 µM (active).

`CCOP(=O)(OCC)c1nc(/C=C/c2ccccc2)oc1NCc1ccccc1`: the Potency was 35.5 µM (active).

Take `CCCOc1ccccc1C1C(C(=O)OC)=CN(C(C)C)C=C1C(=O)OC`: the Potency is 39.8 µM (active).

For `CCN1C=C(C(=O)OC)C(c2cccc(OC)c2OC)C(C(=O)OC)=C1`, the Potency is 35.5 µM (active).

For `Cc1ccc(S(=O)(=O)Nc2ccc(-c3nc4ccc(C)cc4s3)cc2)cc1`, the Potency was 35.5 µM (active).

Turning to `COC(=O)C1=CN(CCCN2CCCC2=O)C=C(C(=O)OC)C1c1cccs1`, the Potency is 39.8 µM (active).

On to `O=C(Oc1ccc2c3c(c(=O)oc2c1)CCCC3)c1cccs1`, for which the Potency is 35.5 µM (active).

With `Cc1ccccc1-n1c(=O)c(C#N)cc2c(=O)n3ccccc3nc21`, the Potency was 35.5 µM (active).

In the case of `COC(=O)c1ccc2nc(Nc3nc4c(F)cc(F)cc4s3)sc2c1`, the Potency was 6.31 µM (active).

For the molecule `Cc1cc(C)c2c(n1)nn1c(NCCOCCO)cc(C)nc21`, the Potency was 35.5 µM (active).

On to `CCCCc1cc(=O)oc2c(CN(C)C)c(O)c(Cl)cc12`, for which the Potency was 35.5 µM (active).

As to `O=c1oc2c(CN3CCN(CCO)CC3)c(O)ccc2cc1-c1ccccn1`, the Potency is 31.6 µM (active).

For the molecule `Nc1c(S(=O)(=O)c2cccs2)c2nc3ccccc3nc2n1CC1CCCO1` (stereo not drawn), the Potency is 31.6 µM (active).

Turning to `Cc1c(O)ccc2c3c(c(=O)oc12)CCCC3`, the Potency was 35.5 µM (active).

Take `CCC(N=c1cc(-c2ccc(OC)cc2)oc2ccc(C)cc12)C(=O)O` (stereo not drawn): the Potency is 31.6 µM (active).

`O=c1oc2ccccc2cc1-c1nc2ccccc2o1`: the Potency was 31.6 µM (active).

Regarding `CCOC(=O)C1CCN(C(=O)c2cc3c(=O)n4ccccc4nc3n2C)CC1`, the Potency was 39.8 µM (active).

Take `COc1cc(OC)c(-c2nc3ccccc3s2)cc1OC`: the Potency is 35.5 µM (active).

Consider `Cc1ccc2nc(-c3ccc(NS(=O)(=O)c4ccc(F)cc4)cc3)sc2c1`, for which the Potency was 35.5 µM (active).

As for `Cc1cc(N2CCOCC2)nc2cc(O)ccc12`, the Potency is 28.2 µM (active).

In the case of `O=C(O)c1cc(-c2ccccc2)nc2nc(N3CCCCC3)sc12`, the Potency is 28.2 µM (active).

Turning to `CCc1cc(=O)oc2cc(OC(C)=O)cc(OC(C)=O)c12`, the Potency is 35.5 µM (active).

For the molecule `CCC(C)n1c(-c2ccco2)nc2nc3ccccc3nc21` (stereo not drawn), the Potency was 39.8 µM (active).

Take `COC(=O)Cc1c(C)c2ccc(OC(=O)c3ccccc3)cc2oc1=O`: the Potency is 35.5 µM (active).

Turning to `CCN(CC)Cc1c(O)ccc2c(C)c(CC(=O)OC)c(=O)oc12`, the Potency was 35.5 µM (active).

In the case of `CC1=C(C(=O)Nc2ccccn2)C(c2cn(C)nc2C)C2=C(CCCC2=O)N1` (stereo not drawn), the Potency was 28.2 µM (active).

As to `CCOP(=O)(OCC)C(NC(=O)c1cccs1)C(F)(F)F` (stereo not drawn), the Potency is 31.6 µM (active).

For the molecule `COC(=O)C1=CN(CC2CCCO2)C=C(C(=O)OC)C1c1ccccc1C(F)(F)F` (stereo not drawn), the Potency is 25.1 µM (active).

As to `Nc1c(C(=O)NCCN2CCOCC2)c2nc3ccccc3nc2n1CCc1ccccc1F`, the Potency is 39.8 µM (active).

Regarding `N#Cc1c(NC2CCCCC2)nc(-c2ccco2)c2c1CCCC2`, the Potency is 35.5 µM (active).

In the case of `N=c1oc2ccc3ccccc3c2cc1-c1nnc2n1CCCCC2`, the Potency is 35.5 µM (active).

For `CN(C)Cc1c(O)c(Cl)cc2c3c(c(=O)oc12)CCCC3`, the Potency was 35.5 µM (active).

Regarding `COc1cc(C2NC(=S)NC(c3ccccc3)=C2C(C)=O)cc(Br)c1OCC(N)=O` (stereo not drawn), the Potency is 28.2 µM (active).

Regarding `CC(C)OC(=O)c1c(N)n(CCCN2CCOCC2)c2nc3ccccc3nc12`, the Potency was 39.8 µM (active).

In the case of `CCCCOc1ccccc1C1C(C(=O)OC)=CN(CC)C=C1C(=O)OC`, the Potency is 35.5 µM (active).

Consider `COCCCn1c(CCC(=O)O)ccc1-c1ccc(F)cc1`, for which the Potency was 22.4 µM (active).

In the case of `CCCCN(C)C(=O)CCC(=O)Nc1ccc2nc(N3CCOCC3)cc(C)c2c1`, the Potency is 39.8 µM (active).

In the case of `O=C(O)c1cc(-c2ccc(Cl)s2)nc2ccccc12`, the Potency is 35.5 µM (active).

Take `Cc1cc(-n2c(=O)c(C#N)cc3c(=O)n4cccc(C)c4nc32)no1`: the Potency was 35.5 µM (active).

Turning to `CCCCc1cc(=O)oc2c(CN(CC)CC)c(O)c(Cl)cc12`, the Potency is 35.5 µM (active).

As for `CCc1cc2c(=O)c(Oc3ccccc3F)c(C)oc2c(CN(C)C)c1O`, the Potency was 35.5 µM (active).

On to `C=CCn1c(N)c(C(=O)OC(C)(C)C)c2nc3ccccc3nc21`, for which the Potency was 35.5 µM (active).

The values above are taken from PubChem BioAssay AID2242 (National Center for Advancing Translational Sciences (NCATS), 2010).
